Test results as given in PubChem BioAssay AID743446 (Broad Institute, 2014).
Potency and affinity values are given separately. Values without a mark were called inactive. How the calls were made is not given here.

experiment: HEK293 cell cytotoxicity, dose response, cytotoxicity control, plate reader, cherry-picked samples (AID 743446); conditions: active compounds read low; at 26 µM unless noted

Structure (SMILES) | max activity
O=C(O)c1nn(Cc2ccc(Cl)cc2Cl)c2ccccc12 | 19.3% [at 0.38 µM]
CC(C)(C)n1cc(C(=O)c2ccc3ccccc3c2O)cn1 | -8.13%
COC(=O)c1ccc(NC(=O)CSc2nc3ccc(N4C(=O)C5C6C=CC(C6)C5C4=O)cc3s2)cc1 (stereo not given) | -25.2%
O=Cc1cn(Cc2cccc([N+](=O)[O-])c2)c2ccccc12 | -15.2% [at 12 µM]
CNC(=O)Oc1cccc(-c2cn3cc(Cl)ccc3n2)c1 | 27.7% [at 0.38 µM]
